Data taken from PubChem BioAssay (NCI).
“And” between values parts separate entries of the source, which are not always exact repeats. Identical values can stand only once. This is part of a sample that, as a whole, favours compounds with a hit. Of some 79,000 tested, about 15% had one in any assay. The source made the active and inactive calls. Rule as the data show it: active = growth inhibition above about 70%; inactive = the rest.

How the values were obtained:
[1] = NCI Yeast Anticancer Drug Screen. Data for the rad50 strain (AID 155);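 also: 0% = growth of vehicle-only cultures of the same strain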; details: S. cerevisiae rad50 strain growth inhibition, stronger effect = higher value; at 50.0 µM unless noted
In short: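 Cells are treated with compound, grown, and their growth is then scored against vehicle-only cultures of the same repair-deficient yeast strain.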

[2] = NCI Yeast Anticancer Drug Screen. Data for the mec2-1 strain (AID 157); details: S. cerevisiae mec2-1 strain, stronger effect = higher value; at 50.0 µM unless noted
In short: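 Each compound was tested on mec2-1 yeast, a strain altered in DNA damage repair or cell cycle control. Growth inhibition is reported relative to vehicle.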

[3] = NCI Yeast Anticancer Drug Screen. Data for the sgs1 mgt1 strain (AID 161);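 also: 0% = growth of cultures given vehicle only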; details: S. cerevisiae sgs1 mgt1 strain, stronger effect = higher value; at 50.0 µM unless noted
In short: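 Read-out: growth inhibition vs vehicle controls. Cells: mutant yeast strain deficient in DNA damage repair.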

[4] = NCI Yeast Anticancer Drug Screen. Data for the cln2 rad14 strain (AID 165);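 also: 0% = growth equal to vehicle treated cultures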; details: S. cerevisiae cln2 rad14 strain, stronger effect = higher value; at 50.0 µM unless noted
In short: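 Test compounds were added to cln2 rad14 yeast cultures; inhibition of growth was then determined by comparison with vehicle treatment.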

[5] = NCI Yeast Anticancer Drug Screen. Data for the bub3 strain (AID 167); details: S. cerevisiae bub3 mutant strain, stronger effect = higher value; at 50.0 µM unless noted
In short: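 Part of a panel of yeast mutants defective in DNA damage repair or cell cycle regulation. Each strain is grown with compound, and inhibition is calculated relative to solvent-treated cultures.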

[6] = NCI Yeast Anticancer Drug Screen. Data for the mlh1 rad18 strain (AID 175); details: S. cerevisiae mlh1 rad18 strain growth inhibition, stronger effect = higher value; at 50.0 µM unless noted
In short: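 Inhibition values reflect reduced growth of mutant yeast versus vehicle-treated controls following compound exposure; the mutations affect DNA damage repair.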

Measured: growth inhibition

Cn1c(Nc2ccccc2)c(C=Nc2ccccc2)c(=O)n(C)c1=O
inactive: [1] -2.15% | [2] 3.45% | [3] -7.85% | [4] 7.55% | [5] -22.6% | [6] -0.9%

O=C(F)c1cccc2ccccc12
inactive: [1] -25.9% | [2] -14.7% | [3] -1% | [4] 7.6% | [5] -19.6% | [6] -31.3%

CC(=O)CC/C=C(\C)CC(C)C
inactive: [1] 17.4% | [2] 11.6% | [3] 2.85% | [4] 13.6% | [5] 9.8% | [6] 10.1%

C#CCOCC(CCl)OC(=O)Nc1ccccc1 (configuration not stated)
inactive: [1] 14.7% | [2] 47.1% | [3] 11.6% | [4] 11.8% | [5] 14.7%
active: [6] 84.4%

CCc1cccc(CC)c1N1C(=O)CC(Sc2ccccc2N)C1=O (configuration not stated)
inactive: [1] -18.1% | [2] -16.3% | [3] -14.8% | [4] -0.85% | [5] -9.5% | [6] -25.8%

CN(C)C(=O)Sc1ccc(C(C)(C)C)cc1
inactive: [1] 8.3% | [2] -8.1% | [3] -15.7% | [4] -41.5% | [5] -1.65% | [6] -28.2%

N#CC1CSCC1=O (configuration not stated)
inactive: [1] -6.5% | [2] -8.8% | [3] -20.4% | [4] -12.8% | [5] 9.9% | [6] -1.9%

CCCCC(O)CCC (configuration not stated)
inactive: [1] -30.4% | [2] -52.4% | [3] -24.8% | [4] 4.85% | [5] -48.7% | [6] -33.5%

COc1ccc(C(=O)NNC(=O)c2cccc3ccccc23)cc1
inactive: [1] 21.8% | [2] -9.75% | [3] 9.7% | [4] 5.8% | [5] 16.6% | [6] -3.6%

COc1cccc(C2c3cc4c(cc3OC(C)(O)C2C)OCO4)c1O (configuration not stated)
inactive: [1] -4.7% | [2] -3.75% | [3] -0.25% | [4] -24.8% | [5] 1.65% | [6] -9.9%

Cc1nc2c(N)n[nH]c(=O)n2n1
inactive: [1] -20.9% | [2] -14.4% | [3] -19.2% | [4] -54% | [5] 7.15% | [6] -4.7%

COC1OC(COC(c2ccccc2)(c2ccccc2)c2ccccc2)C(O)C(O)C1O (configuration not stated)
active: [4] 84.5%
inactive: [1] 40.7% | [2] 47% | [3] 42.6% | [5] 38% | [6] 41.1%

CC/C(=N/NC(N)=O)c1ccc(C)cc1
inactive: [1] -11.9% | [2] -11.8% | [3] -10.2% | [4] -21.1% | [5] 2.75% | [6] -8.9%

C/C(=N\Nc1nc2ccccc2s1)c1ccc2c(c1)Sc1ccccc1O2
inactive: [1] 42.9% | [2] 7.7% | [3] 11.9% | [4] 21.8% | [5] -1.8% | [6] 15.9%

CCCCC1(CC)COC(=O)N(C)C1 (configuration not stated)
inactive: [1] 10.8% | [2] 4.95% | [3] 0.65% | [4] -7.6% | [5] 18% | [6] 3%

CCCC(=O)n1ccc2ccccc21
inactive: [1] -14.8% | [2] -37.6% | [3] 7.45% | [4] 13.4% | [5] -12.9% | [6] 1.6%

COc1cccc2c1C(=O)c1c(O)c(CCl)cc(OC)c1C2=O
inactive: [1] 16.9% | [2] -4.6% | [3] 20.9% | [4] -33% | [5] 5.6% | [6] 14.9%

c1ccc(CSCc2cnc[nH]2)cc1
inactive: [1] -1.3% | [2] 0.6% | [3] -1.95% | [4] 14.8% | [5] 5.7% | [6] -6.95%

COc1ccccc1C(=O)NCC1CCCN2CCCCC12 (configuration not stated)
inactive: [1] 6.5% | [2] -6.95% | [3] 14.9% | [4] -6.5% | [5] 0.7% | [6] -45.4%

CCOC(=O)c1ccc(Cn2c(C)cc(=O)n(Cc3ccc(C(=O)OCC)cc3)c2=O)cc1
inactive: [1] 0.25% | [2] -14.1% | [3] -9.9% | [4] -27.6% | [5] 4.05% | [6] -7.7%

COc1ccccc1OC(=O)c1ccc(Cl)cc1
inactive: [1] 2.2% | [2] -17.6% | [3] 18.7% | [4] -63.9% | [5] 1.35% | [6] 0.75%

CC(C)CCCC(C)C1CCC2C3CC(C(=O)O)C(C)(CCC(=O)O)C3CCC12C (configuration not stated)
inactive: [1] 44% | [2] 36% | [3] 43.9% | [4] 30% | [5] 4% | [6] 41.7%

Nc1ccc(C(=O)O)cc1N
inactive: [1] 17.5% | [2] 46.6% | [3] 15.4% | [4] 15.3% | [5] 1.45% | [6] 45.5%

NNC(=S)N/N=C/c1ccc([N+](=O)[O-])s1
inactive: [1] 9.2% | [2] -2.4% | [3] 24.1% | [4] -47.4% | [5] -19.8% | [6] 6.35%

O=C1NC(=O)C2(CCCC2)N1
inactive: [1] -9.4% | [2] 8.05% | [3] 2.8% | [4] -74% | [5] 7.45% | [6] -37.9%

O=c1oc(-c2ccc([N+](=O)[O-])cc2Cl)nc2ccccc12
inactive: [1] 13.2% | [2] 23.4% | [3] 31.1% | [4] 2% | [5] 38.6% | [6] 29.9%

O/N=C1/C2CC3CC1(c1ccccc1)CC(/C3=N/O)/C2=N\O (configuration not stated)
inactive: [1] 9.15% | [2] 17.3% | [3] -12.1% | [4] 0.35% | [5] -17.8% | [6] -4.75%

Cc1nnc(N)nc1C
inactive: [1] 33% | [2] 9.5% | [3] -10.1% | [4] -0.8% | [5] -1.3% | [6] 13.6%

CCOC(=S)SCC(=O)CSC(=S)OCC
inactive: [2] 12.1% | [3] 21.7% | [4] 9.7% | [5] 50.2% | [6] 2.15%
active: [1] 73.8%

c1nc2c([nH]1)CCNC2c1ccc(C2NCCc3[nH]cnc32)cc1 (configuration not stated)
inactive: [1] 1.65% | [2] -1.65% | [3] 1.3% | [4] -38.9% | [5] -14.1% | [6] -2.95%

Cc1cccc(/C=N/NC(=S)NC(C)(C)C)n1
inactive: [1] -17.4% | [2] -32.4% | [3] -4.45% | [4] 0.1% | [5] 15.8% | [6] -27.1%

CN(C)c1ccc(C(c2ccc(N(C)C)cc2)c2ccc([N+](=O)[O-])cc2)cc1
inactive: [1] -3.75% | [2] -35.7% | [3] -48.3% | [4] 8.3% | [5] 39% | [6] -16.8%

O=C(Cc1ccccc1)C(c1ccccc1)C(c1ccccc1)c1ccccc1 (configuration not stated)
inactive: [1] -12.8% | [2] -11.8% | [3] 5.25% | [4] 13.6% | [5] -2.25% | [6] -1.25%

COc1ccc(C(=[N+]=[N-])c2ccc(OC)cc2)cc1
inactive: [1] -4.65% | [2] -6.85% | [3] 7.35% | [4] -48.2% | [5] -10.1% | [6] 4.75%

CCCOC(=O)c1cccnc1
inactive: [1] -13.2% | [2] -29.6% | [3] -14.7% | [4] 0.7% | [5] -6.75% | [6] -8.65%

CSc1nc(C)cc(=O)[nH]1
inactive: [1] -12.1% | [2] -2.95% | [3] -17.9% | [4] 20% | [5] 5.5% | [6] -13.3%

O=C1c2ccccc2C(=O)N1CN1C(=O)c2ccccc2S1(=O)=O
inactive: [1] 24.1% | [2] 15.6% | [3] 29.4% | [4] 24.2% | [5] 19.4% | [6] 34.9%

COC1=CC(=O)c2cc3ccc(OC)c(N)c3nc2C1=O
inactive: [1] 12.8% | [2] -7.2% | [3] 5.45% | [4] -4.2% | [5] 13.3% | [6] -10.9%

CCCCCCCCN(CCCCCCCC)CC(O)c1ccnc2c(Cl)cc(Cl)cc12 (configuration not stated)
inactive: [1] 16.5% | [2] 15.2% | [3] 43.2% | [4] 5.7% | [5] 4.85% | [6] 33.3%

Nc1ccc2c(O)cc(S(=O)(=O)O)cc2c1
inactive: [1] 39% and 26.9% | [2] 5.1% and 0.25% | [3] 4.5% and -20.9% | [4] -29.1% and -73% | [5] 19.6% and 4.85% | [6] 3.7% and 10.4%

BrCC1CN=C(c2ccccc2)O1 (configuration not stated)
inactive: [1] -5.55% | [2] -4% | [3] 2.65% | [4] -26.1% | [5] 1.6% | [6] -2.95%

C=CCc1cc(OC)c2c(c1)C(O)CC(c1ccc(OC)c(OC)c1)O2 (configuration not stated)
inactive: [1] 16.5% | [2] 1.25% | [3] 18.6% | [4] -14.3% | [5] 22.6% | [6] -4%
